Measured values taken from PubChem BioAssay (Tox21).
Inconclusive results are not listed. Calls of active or inactive are those of the source. Unless noted, calls follow the shape of the dose curve; as a rule, active = well fitted curve in the direction sought with a large enough effect in the repeat runs; inconclusive = weak or mixed curves; inactive = no such curve, though single readings can be large; an effect the other way counts as inactive or inconclusive.

Legend:
[1] = qHTS assay for small molecule agonists of the p53 signaling pathway (AID 651631; calls by dose curve; also: nearly all actives have a fitted effect of over 15% in size)
In short: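 Fluorescence intensity from cleaved LiveBLAzer B/G substrate (2 h, room temperature) served as the signal. Beforehand, HCT-116 reporter cells bearing p53 response elements were treated 16 h at 37 °C with DMSO-dissolved compounds.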

[2] = qHTS assay for small molecules that induce genotoxicity in human embryonic kidney cells expressing luciferase-tagged ATAD5 (AID 651632); also: nearly all actives have a fitted effect of over 15% in size
In short: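 Luminescence read-out: after 16 hr compound exposure at 37C, ATAD5-luciferase HEK293T cells received Amplite, 30 min RT, then CCD imaging. A rise in signal marks genotoxic stress.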

[3] = qHTS assay for small molecule agonists of the p53 signaling pathway - cell viability (AID 651633; calls by dose curve;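 also: p53RE-bla HCT reporter cells with a stable beta-lactamase p53 reporter; nearly all actives have a fitted effect of over 30% in size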)
In short: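 Viability counter-read: CellTiter-Glo luminescence (30 min, room temperature) in the same p53RE-bla plates. These plates had been exposed to compounds for 16 h at 37 C.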

[4] = qHTS assay for small molecule disruptors of the mitochondrial membrane potential - cell viability (AID 720634; calls by dose curve;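 also: human HepG2 liver cancer cells; nearly all actives have a fitted effect of over 20% in size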)
In short: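 Luminescence from CellTiter-Glo (ATP content) gave viability in HepG2 cells, read in the same wells as the MMP dye assay after 1 hr compound exposure at 37 C.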

[5] = qHTS assay for small molecule disruptors of the mitochondrial membrane potential (AID 720635)
In short: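 Mitochondrial membrane potential tracked with Mito-MPS dye, red aggregates (ex 540/em 590 nm) against green monomers (ex 490/em 535 nm). Compound treatment 1 hr at 37C, dye 30 min in HepG2.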

[6] = qHTS assay to test for compound auto fluorescence at 590 nm (red) in HepG2 cells (AID 720674)
In short: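 1 hr compound incubation on HepG2 cells, 37 C, 5% CO2; plate read ex 540 nm / em 590 nm; intensities reported as Rose Bengal sodium equivalents.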

[7] = qHTS assay to test for compound auto fluorescence at 535 nm (green) in HepG2 cells (AID 720675)
[8] = qHTS assay to test for compound auto fluorescence at 460 nm (blue) in HEK293 cells (AID 720678)
In short: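 Auto fluorescence in the blue band was quantified as triamterene equivalency. HEK293 cells were seeded at 2,000/well, dosed after a 4-5 hr attachment, and kept overnight at 37C before the 405/460 nm reading.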

[9] = qHTS assay to test for compound auto fluorescence at 590 nm (red) in HEK293 cells (AID 720679)
In short: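 Autofluorescence equivalency to Rose Bengal sodium, 540/590nm, in HEK293 cells exposed overnight to 23 nL compound per well.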

[10] = qHTS assay to test for compound auto fluorescence at 535 nm (green) in HEK293 cells (AID 720680)
[11] = qHTS assay to test for compound auto fluorescence at 460 nm (blue) in HEK293 cell free culture (AID 720681)
In short: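 Blue fluorescence (Ex 405/Em 460 nm, triamterene-equivalent) was read immediately after pin transfer of compound or DMSO into medium (DMEM, 10% FBS) without cells.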

[12] = qHTS assay to test for compound auto fluorescence at 535 nm (green) in HEK293 cell free culture (AID 720682)
In short: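 Intrinsic compound fluorescence is measured in culture medium containing 10% FBS, with excitation at 485 nm and detection at 535 nm, referenced to fluorescein.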

[13] = qHTS assay to test for compound auto fluorescence at 590 nm (red) in HEK293 cell free culture (AID 720683)
In short: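 Red-channel autofluorescence of compounds in culture medium (DMEM, 10% FBS), no cells, measured at 540/590 nm. Rose Bengal sodium is the reference fluorophore for equivalence.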

[14] = qHTS assay to test for compound auto fluorescence at 590 nm (red) in HepG2 cell free culture (AID 720684)
In short: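 Cell-free; medium MEM + 10% FBS; compound or DMSO added by pintool; read Ex 540/Em 590 nm; Rose Bengal sodium as red reference fluorophore.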

[15] = qHTS assay to test for compound auto fluorescence at 460 nm (blue) in HepG2 cell free culture (AID 720685)
In short: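 Cell-free plates of MEM plus 10% FBS received 23 nL compound or DMSO vehicle; blue-channel (405/460 nm) intensity scored against triamterene as reference fluorophore.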

[16] = qHTS assay to test for compound auto fluorescence at 535 nm (green) in HepG2 cell free culture (AID 720686)
[17] = qHTS assay to test for compound auto fluorescence at 460 nm (blue) in HepG2 cells (AID 720687)
In short: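 Blue-channel autofluorescence (Ex/Em 405/460 nm, triamterene-equivalent) was measured after 1 hr compound exposure at 37 C, 5% CO2. Cells were HepG2, plated overnight at 37 C in MEM plus 10% FBS.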

[18] = molecular target: Glucocorticoid receptor (Homo sapiens) (UniProt P04150); assay: qHTS assay to identify small molecule agonists of the glucocorticoid receptor (GR) signaling pathway (AID 720691; active = well fitted activation curve with a large enough effect in the signal ratio in the repeat runs, not every such curve was filed as active; the % refers to the signal ratio); settings: GR-bla HeLa, beta-lactamase reporter ratio, 18 h; activation: at 62.4 µM (top of the series) unless noted
In short: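 HeLa GR-bla reporter line; cells pre-incubated 4 h, compound in DMSO 18 h at 37 C; LiveBLAzer B/G FRET substrate 2 h RT; fluorescence intensity read-out.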

[19] = qHTS assay for small molecules that induce genotoxicity in human embryonic kidney cells expressing luciferase-tagged ATAD5 - cell viability (AID 651634; calls by dose curve; also: nearly all actives have a fitted effect of over 25% in size)
In short: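 HEK293T ATAD5-luc cells, 2,000/well; compound 15.5 hr, 37C/5% CO2; CellTiter-Fluor 30 min, 37C; fluorescence read.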

[20] = molecular target: Glucocorticoid receptor (Homo sapiens) (UniProt P04150); assay: qHTS assay to identify small molecule antagonists of the glucocorticoid receptor (GR) signaling pathway (AID 720692; active = well fitted inhibition curve with a large enough effect in the signal ratio in the repeat runs, not every such curve was filed as active; the % refers to the signal ratio; also: potency is read from the fitted curve at half-maximal effect)
In short: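 Read-out: beta-lactamase FRET substrate fluorescence, 2 h at room temperature, in HeLa cells stably carrying a GRE-driven bla reporter. Compounds were co-incubated with 5 nM dexamethasone agonist (final) for 18 h at 37 C.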

Measured: Potency

Sequence of Glucocorticoid receptor (Homo sapiens) (P04150 whole entry, looked up): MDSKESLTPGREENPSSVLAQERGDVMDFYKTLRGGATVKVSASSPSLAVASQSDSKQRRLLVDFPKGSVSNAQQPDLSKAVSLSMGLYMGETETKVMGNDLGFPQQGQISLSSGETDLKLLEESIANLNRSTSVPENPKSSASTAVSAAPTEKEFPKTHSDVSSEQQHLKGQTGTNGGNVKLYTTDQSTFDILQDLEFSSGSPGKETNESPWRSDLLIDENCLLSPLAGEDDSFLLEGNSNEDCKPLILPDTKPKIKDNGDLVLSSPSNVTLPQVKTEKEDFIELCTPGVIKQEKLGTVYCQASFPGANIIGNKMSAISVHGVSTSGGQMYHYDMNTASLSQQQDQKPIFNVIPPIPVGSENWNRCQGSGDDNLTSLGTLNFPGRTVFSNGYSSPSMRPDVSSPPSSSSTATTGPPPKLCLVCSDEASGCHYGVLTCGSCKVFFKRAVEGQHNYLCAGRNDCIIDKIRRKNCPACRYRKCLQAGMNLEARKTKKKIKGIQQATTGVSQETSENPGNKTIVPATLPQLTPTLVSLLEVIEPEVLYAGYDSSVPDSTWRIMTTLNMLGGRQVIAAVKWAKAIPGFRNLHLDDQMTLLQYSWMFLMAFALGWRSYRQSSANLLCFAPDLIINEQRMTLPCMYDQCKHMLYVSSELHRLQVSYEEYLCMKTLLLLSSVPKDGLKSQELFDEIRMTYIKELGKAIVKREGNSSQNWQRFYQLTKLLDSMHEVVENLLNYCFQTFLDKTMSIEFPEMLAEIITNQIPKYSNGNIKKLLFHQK

COc1ccc(S(=O)(=O)N2C(=O)[C@@](c3ccccc3OC)(N3C[C@H](O)C[C@H]3C(=O)N(C)C)c3cc(Cl)ccc32)c(OC)c1
inactive: [1] | [2] | [3] | [4] | [5] | [6] | [7] | [8] | [9] | [10] | [11] | [12] | [13] | [14] | [15] | [16] | [17] | [18]

CC1=CC=C(C(C)C)CC1
inactive: [1] | [2] | [3] | [19] | [6] | [7] | [8] | [10] | [11] | [12] | [13] | [14] | [15] | [17]

C/C=C/C=C/CO
inactive: [1] | [2] | [3] | [4] | [5] | [6] | [7] | [8] | [9] | [11] | [12] | [13] | [14] | [15] | [16] | [17] | [18] | [20]

Nc1ccc(S(=O)(=O)Nc2ccccc2)cc1
inactive: [1] | [2] | [3] | [4] | [5] | [6] | [7] | [8] | [9] | [10] | [11] | [12] | [13] | [14] | [15] | [16] | [17] | [18] | [20]

CC(C)OC(=O)C(C)N(C(=O)c1ccccc1)c1ccc(F)c(Cl)c1 (stereo not drawn)
inactive: [1] | [2] | [3] | [6] | [7] | [8] | [9] | [10] | [11] | [12] | [13] | [14] | [15] | [16] | [17] | [18]
active: [20] 43.6 µM

CCCCC
inactive: [1] | [2] | [3] | [4] | [7] | [8] | [9] | [10] | [11] | [12] | [13] | [14] | [15] | [16] | [17] | [18] | [20]
